In the library only some 2.4% were active in any assay of this set; here they are far more common.
Nrf2 ARE act = qHTS of Nrf2 Activators; actives 0.31% (n = 410,000); Potency, µM (titrated, usually from 46.1 µM), inactives show top-dose activation, hits mostly activators; AREc32 ARE-luciferase reporter (MCF7-derived line), luminescence, 24 h; AID 624171, 2012; also: % of control where 0% means no effect; nearly all actives have a fitted effect of over 65% in size
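Reporter line AREc32 (ARE-Fluc), seeded overnight in OPTI-MEM with 5% FBS; compound pin-transferred, 24 hr at 37 deg C, 5% CO2; luminescent read-out.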
Nrf2 block = Nrf2 qHTS screen for inhibitors. actives 2.1% (n = 360,000). A549 ARE-Fluc reporter, luciferase luminescence, 18-24 h. Potency, µM (doses to about 46 µM), for inactives: at the highest dose activity change, negative = inhibition, hits mostly inhibitors; also: % is scaled to controls: 0 for no effect and ±100 for the full control effect; nearly all actives have a fitted effect of over 60% in size
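Nrf2 function is reported as luminescence of an ARE-controlled luciferase in A549 cells. Compounds were tested at several concentrations, and a CellTiter-Fluor read on the same wells flagged cytotoxicity.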
A549 viability = Nrf2 qHTS screen for inhibitors: counterscreen for cytotoxicity; A549 ARE-Fluc cells, CellTiter-Fluor viability, 18-24 h; Potency, µM (highest dose often 46 µM), for the others: at the top dose activity change, negative = cytotoxicity, most hits filed as inhibitors; actives 0.16% (n = 390,000); also: % is scaled to controls: 0 for no effect and ±100 for the full control effect
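A549 ARE-Fluc cells in 5% FBS OPTI-MEM, 5000 cells/well, rested 2 h then exposed to compounds in concentration-response for 18-24 h at 37 °C. Viability by CellTiter-Fluor fluorescence (Ex 405/Em 525) after 30 min; luciferase luminescence (BugLite, 15 min, RT) read afterwards.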
PINK1 expr mod = A Quantitative High throughput Screen to Identify Chemical Modulators of PINK1 Expression; PINK1 immunofluorescence, high-content cytometry, 24 h; Potency, µM (doses to about 76.6 µM), for inactives: top-dose activation (PINK1 increase), hits mostly activators; actives 0.2% (n = 410,000); AID 624263, 2012; active = well fitted activation curve with a large enough effect; inconclusive = small, poorly fitted or top-dose-only effect; cell line not stated here; also: % of control where 0% means no effect; nearly all actives have a fitted effect of over 65% in size
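Stable cell line treated 24 h with compounds at 5 concentrations (CCCP controls), then fixed and immunostained for PINK1 plus nuclear and cell stains; PINK1 immunofluorescence quantified by laser-scanning microplate cytometry.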
Epigenetic reg = Quantitative High-Throughput Screen for Regulators of Epigenetic Control; murine LDR cells, GFP reporter derepression, 30 h; actives 0.2% (n = 280,000); AID 1865, 2009; Potency, µM (doses to about 53.9 µM), inactives show at the top dose GFP activation, most hits filed as activators; also: % of control where 0% means no effect; nearly all actives have a fitted effect of over 60% in size
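Derepression of a silenced CMV-GFP reporter in murine LDR cells is scored by enumerating GFP-positive cells with a laser-scanning microplate cytometer after 30 hours of treatment at 37 C.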
* = called active by the depositor; [ ] = another dose, or the depositor's remark. Unless noted, calls follow the shape of the dose curve; as a rule, active = well fitted curve in the direction sought with a large enough effect; inconclusive = small, poorly fitted or top-dose-only effect, or another doubt; inactive = no such curve, though single readings can be large; an effect the other way counts as inactive or inconclusive. Potency is read from the fitted curve at half-maximal effect.

Screening COc1ccc(C2=NOC(C(=O)NCc3ccc(F)cc3)C2)cc1OC (configuration not stated) returned Nrf2 ARE act 0%, Nrf2 block 3%, A549 viability 2%[1.84 µM], PINK1 expr mod 2.8µM* and Epigenetic reg -6%.
For COc1ccc(S(=O)(=O)N2CCN(CCc3ccccc3)CC2)c(OC)c1 the results were Nrf2 ARE act -1%, Nrf2 block 16µM*, A549 viability -8% and PINK1 expr mod 2%.
`COc1ccc(OC)c(-c2csc(NC(=O)c3ccc(F)cc3)n2)c1` gave Nrf2 ARE act 6%, Nrf2 block 18µM*, A549 viability -5% and PINK1 expr mod 12%.
Screening CCCOc1ccccc1C1NC(=O)NC(C)=C1C(=O)OCc1ccccc1 (configuration not stated) returned Nrf2 ARE act 0%, Nrf2 block 10µM*, A549 viability inconclusive, PINK1 expr mod -2%[38.3 µM] and Epigenetic reg -1%.
`O=C(CS(=O)c1ccc(C(F)(F)F)cc1[N+](=O)[O-])Oc1ccccc1` (configuration not stated) gave Nrf2 ARE act inconclusive, Nrf2 block inconclusive, A549 viability -10%, PINK1 expr mod -3% and Epigenetic reg inconclusive.
Screening O=C1CCc2cc(S(=O)(=O)NCc3ccccc3)ccc2N1 returned Nrf2 block 3% and A549 viability -5%.
`NC(=O)CC(NC(=O)c1ccccc1)c1ccc(N2CCC(Cc3ccccc3)CC2)c([N+](=O)[O-])c1` (configuration not stated) gave Nrf2 ARE act 0%, Nrf2 block 10µM*, A549 viability inconclusive and PINK1 expr mod 1%.
Screening O=C(NCCc1ccncc1)c1cnn(-c2ncc3c(n2)-c2ccccc2CCC3)c1C1CC1 returned PINK1 expr mod 0%.
`CC(C)Cn1c(N)c(C(=O)COC(=O)C2Cc3ccccc3CN2S(C)(=O)=O)c(=O)n(C)c1=O` (configuration not stated) gave Nrf2 ARE act 2%, Nrf2 block 21µM*, A549 viability -10% and PINK1 expr mod -2%.
O=C(c1cnsn1)N1CCOc2ccc(C(O)C(c3ccccc3)c3ccccc3)cc2C1 (configuration not stated) was read as PINK1 expr mod 2%.
`Cc1ccc(NC(=O)c2c(C)nc3sc(C(=O)Nc4ccc(F)cc4)c(N)c3c2-c2ccc(Cl)cc2)c(C)c1` gave Nrf2 ARE act 0%, Nrf2 block 4%[9.27 µM], A549 viability 1%, PINK1 expr mod 1% and Epigenetic reg -2%.
CCCCCCOc1ccc(CC(=O)O)cc1 was read as PINK1 expr mod 0%.
For Cc1cc(C(=O)Nn2c(C3CCCCC3)nc3ccccc3c2=O)ccc1[N+](=O)[O-] the results were Nrf2 ARE act 4%, Nrf2 block inconclusive, A549 viability -11%, PINK1 expr mod 16µM* and Epigenetic reg -2%.
Screening O=C(CCl)N(Cc1cc(=O)[nH]c2ccccc12)c1ccccc1 returned Nrf2 ARE act -4%, Nrf2 block 23µM*, A549 viability -13% and PINK1 expr mod -1%.
For Cc1cc(O)c(C(=O)/C=C/c2ccccc2O)c(=O)o1 the results were Nrf2 ARE act 15%, Nrf2 block 1%, A549 viability -10% and PINK1 expr mod 0%.
`CCn1c(-c2ccccc2F)nc2cc(NC(C)=O)cc(C(=O)N3CCC[C@H]3C(=O)OC)c21` gave PINK1 expr mod 2%.
`CCC1CN(CC(=O)NC(c2ccccn2)C(F)(F)F)Cc2cc(OC)ccc2O1` (configuration not stated) gave PINK1 expr mod 1%.
`Cc1cccc(NS(=O)(=O)c2ccc(C)c(C(=O)NC3CCN(Cc4ccccc4)CC3)c2)c1` gave Nrf2 ARE act 7%, Nrf2 block 8.2µM*, A549 viability 7% and PINK1 expr mod 2%.
`c1ccc(CNCc2nnc(-c3cc4ccccc4[nH]3)o2)cc1` gave Nrf2 block 15% and A549 viability -3%.
Screening CC(C)CNc1nnnc2c1sc1nc(N3CCOCC3)c3c(c12)CC(C)(C)SC3 returned Nrf2 ARE act 0%, Nrf2 block 13µM*, A549 viability -17%, PINK1 expr mod 0% and Epigenetic reg -1%.
`O=c1cc(CN2CCN(c3ccccc3)CC2)nc2scc(-c3ccccc3)n12` gave Nrf2 ARE act 3%, Nrf2 block 15µM*, A549 viability -6%, PINK1 expr mod -1% and Epigenetic reg -6%.
For O=C(CSc1nnc(Cn2nnc3ccccc32)o1)N(Cc1ccc(F)cc1)c1ccccc1 the results were Nrf2 ARE act 5%, Nrf2 block 5.8µM*, A549 viability inconclusive and Epigenetic reg 0%.
`O=C(c1ccco1)N1CCN(c2ncnc3c2[nH]c2ccc(Br)cc23)CC1` gave Nrf2 ARE act -1%, Nrf2 block 8.2µM*, A549 viability -17%, PINK1 expr mod -1% and Epigenetic reg 0%.
`O=C(Nc1ccc(-n2cc(Br)cn2)cc1)c1ccncc1` gave Nrf2 ARE act 3%, Nrf2 block 26µM*, A549 viability -10% and PINK1 expr mod 2%.
O=[N+]([O-])c1ccc(N2CCOCC2)nc1 was read as Nrf2 ARE act -1%, Nrf2 block -10%, A549 viability inconclusive, PINK1 expr mod 1%[38.3 µM] and Epigenetic reg 0%.
For Cc1ccc(C)c(CN2CCC3(CCC(CNC(=O)c4ccnn4C)O3)CC2)c1 (configuration not stated) the results were PINK1 expr mod 1%.
`COc1ccc(C(=O)N2CCN(Cc3ccc4c(c3)OCO4)CC2)cc1OC` gave Nrf2 ARE act 1%, Nrf2 block 16µM*, A549 viability -7% and PINK1 expr mod 0%.
CCN(N=O)c1ccc(/C=C2\C=Cc3ccccc32)cc1 was read as PINK1 expr mod 2%.
For COC(=O)c1cn(CC(=O)N2C(C)CCCC2C)c2ccccc12 (configuration not stated) the results were Nrf2 ARE act 0%, Nrf2 block -8%, A549 viability -13%, PINK1 expr mod 0% and Epigenetic reg -5%.
Screening Cc1ccc(C(=O)Nc2cccnc2)cc1S(=O)(=O)N1CCCC1 returned Nrf2 ARE act 0%, Nrf2 block inconclusive, A549 viability 0% and PINK1 expr mod inconclusive.
